The structures appear in SMILES notation. The whole screen tested about 69,000 compounds, of which about 8,600 (12%) showed an effect of 50% or more. Shown is part of a subset that was picked to be rich in strong results.

INHIBITION data for 63 compounds are collected here from ChEMBL document CHEMBL4513216, “Probing the Open Global Health Chemical Diversity Library for Multistage-Active Starting Points for Next-Generation Antimalarials” (ACS Infect Dis, 2020).

For this test, the system named is Plasmodium berghei. Description: Screen against P. berghei liver stage (PbLuc), transformed with Luciferase, at 10uM. Format: functional, HepG2. The conditions noted are these: tested at 10 uM.
On to `Cc1cc(C2CCCN2S(=O)(=O)c2cnn(C)c2)on1` (stereo not drawn), for which the INHIBITION is reported as -9.8%.

For `CN(C)C(=O)[C@@H]1C[C@@H]2[C@@H](CCN2Cc2nccs2)O1`, the INHIBITION is 44.5%. With `CN(CCc1ccncc1)Cc1nccn1Cc1ccccc1` the figure was 11.6%. As to `CCCC(C)Sc1nnnn1C1CCOCC1` (stereo not drawn), the INHIBITION was 15%. Take `CCNC(=O)C1CCCN(c2ccc3ccc(F)cc3n2)C1` (stereo not drawn): the INHIBITION is listed as 20.8%. With `COCCN1CC[C@]2(CN(C(=O)c3cccs3)C[C@H]2C)C1=O` the figure was 22.4%; with `Cc1ccc(C(=O)N2Cc3ccccc3OC3(CCOCC3)C2)cn1`, 52%. In the case of `COC[C@@]12CCC[C@@H]1CN(C(=O)Cc1ccccn1)C2`, the INHIBITION was 39.4%. The figure for `CC(C)S(=O)(=O)C(C)C(=O)NCc1ccccc1COc1ccccc1` (stereo not drawn) is -4.12%; for `COc1cc(C(=O)Nc2nc(C)no2)ccc1C` it is 63.6%. For `Fc1cnc(N2CCO[C@H]3CN(CC4CCCC4)C[C@H]32)nc1`, the INHIBITION turned out to be -13.3%. `CN(CCN1CCOCC1)C(=O)CCCc1ccccc1`: the INHIBITION is on record as -57.6%. Regarding `CNC(=O)c1cc2c(nc1NCC(C)C)CCN(CCOC)CC2`, the INHIBITION is 21.1%. With `Cn1ccnc1SC1CCc2ccccc2NC1=O` (stereo not drawn) the figure was 4.07%. For the compound `CC1CN(C)CCN1C(=O)c1cccn1Cc1ccncc1` (stereo not drawn), the INHIBITION is recorded as 8.08%. As to `CC(C)N(C)Cc1cnc2n1CCN(C(=O)Cc1ccccn1)C2`, the INHIBITION stood at 24.3%.

As to `CC(=O)N1CCN(CCNc2ncc(Br)cc2C)CC1`, the INHIBITION is recorded as 54.4%. The figure for `Cc1cnc(N2Cc3nccn3CC(Cn3ncccc3=O)C2)nc1` (stereo not drawn) is 38.2%; for `Fc1cccc(Cl)c1CNCCOc1ccccn1` it is 27%.

As for `Cc1cc(O)c(OCC(=O)/N=c2\[nH]c(C)c(C)s2)cn1`, the INHIBITION worked out at -69.4%. Consider `Cc1ccnc(C2CN(c3ncccn3)C2)n1`, for which the INHIBITION is 25.15%. Turning to `Cc1nn(C)c(N(C)C)c1CNCc1cccnc1N(C)C`, the INHIBITION is listed as -17.4%. The figure for `c1ccc2c(c1)CCN(c1ncnc3sc4c(c13)CCNC4)C2` is 38.2%. With `O=C1CO[C@H]2CN(C3CCOCC3)C[C@H]2N1Cc1ccncc1`, the INHIBITION came to 22.2%.

With `O=C(CCc1cccnc1)N1CCC2(CCN(CC3CCCC3)C2)C1` (stereo not drawn), the INHIBITION is listed as -7.2%. Consider `COCCC(=O)N1CCCC(CCc2ccc(F)c(F)c2)C1` (stereo not drawn), for which the INHIBITION is listed as 4.97%. The figure for `O=C(c1ccncc1)N1CCC2(COc3ncccc3S(=O)(=O)N2)C1` (stereo not drawn) is 25.1%; for `Cc1cc(SCC(=O)O)nc2nn(CC(F)F)c(C)c12` it is 96%. The figure for `Cc1ccc(-c2nnc(C3CCCN3S(=O)(=O)c3cnn(C)c3C)o2)s1` (stereo not drawn) is 19.02%.

Turning to `Clc1ccccc1-c1cc(CNc2ncnc3c2CCNCC3)no1`, the INHIBITION amounted to 88.2%. The figure for `COc1ccc(Cl)cc1-n1cnc(CCNC(C)=O)c1` is 71.5%; for `CCc1oc(C(=O)N(C)Cc2nonc2C)cc1CN(CC)CC` it is 35.7%; for `CCCN(C)S(=O)(=O)N1CCCC1c1ccco1` (stereo not drawn) it is 10.47%. For `COCCC(=O)NC1CCN(CC2(c3cccc(F)c3)CCCC2)CC1`, the INHIBITION was 12.3%. With `Cc1cccc(-c2nccn2-c2cccc(CC(=O)O)c2)n1` the figure was 11.9%; with `CN(CCCc1cnn(C)c1)C(=O)C1CCC(=O)N(C2CCCC2)C1` (stereo not drawn), -7.85%. As for `Cc1cc(NCc2ccc(S(N)(=O)=O)cc2)nc(C)n1`, the INHIBITION was 41.5%. In the case of `Cc1ccc(CN2Cc3nccn3CC(Cn3cccn3)C2)s1` (stereo not drawn), the INHIBITION is 45.7%.

Take `COCCNC(=O)Cn1cc(NC(=O)c2cccc(Cl)c2Cl)cn1`: the INHIBITION is -3.83%. Regarding `O=C(c1ccc(Cl)cc1)N1CCC2(C1)C(=O)Nc1ccccc12` (stereo not drawn), the INHIBITION is recorded as -18.8%.

As to `COc1ccc2c(c1)CC(C(=O)N(C)CCCc1cnn(C)c1)CO2` (stereo not drawn), the INHIBITION is listed as -1.91%. The figure for `COC(=O)NCC(=O)N1CCCC(c2ncc[nH]2)C1` (stereo not drawn) is 15.2%. As to `CCc1nnc2n1CCN(C(=O)CCOc1cc(C)ccc1C)C2`, the INHIBITION is given as -3.19%. With `Cc1noc(CNC(=O)CN(C)c2nc3ccccc3s2)n1` the figure was -4.01%; with `CC(=O)Nc1ccc(-c2ccccc2NC(=O)CN)cc1`, -17.7%; with `CC(C)Oc1ccccc1CNC(=O)N1CCC(n2cncn2)CC1`, 51.3%. Take `CCc1nn(C)c(Cl)c1CN(CC)Cc1cnn(CC)c1`: the INHIBITION is -21.9%.

Turning to `Cc1nc(CNc2nc3c(s2)c(C)nn3C)cs1`, the INHIBITION was found to be 40.8%. With `CCNC(=O)[C@@H]1C[C@H](NC(=O)c2cc(=O)[nH]c3ccc(C)cc23)CN1C` the figure was 29.4%; with `CC1(C)CNC(=O)c2nc(CCN3CCC(O)CC3)[nH]c2C1`, 53.3%; with `Cn1cnc(C(=O)N2CC3(CCN(S(=O)(=O)c4ccccc4)C3)C2)c1`, -4.02%. On to `CC(CC#N)N(C)Cc1ccccc1F` (stereo not drawn), for which the INHIBITION was 30.9%. As for `Cc1cccn2cc(C[S+]([O-])Cc3noc(C(C)C)n3)nc12` (stereo not drawn), the INHIBITION was determined as -9.51%. Consider `CC(=O)N1CCN(C(=O)c2cccc(OCc3cscn3)c2)CC1`, for which the INHIBITION is given as 1.82%. Take `O=C(C1CCCCC1)N1CCC2(CCCN2CC2CC2)CC1`: the INHIBITION is listed as 50.7%. In the case of `CC(C)CCn1cc(C(C(=O)O)N2CCC(c3ccncc3)CC2)cn1` (stereo not drawn), the INHIBITION is listed as 23.9%. With `COCCN1CCc2ncc(CNc3cc(N(C)C)ncn3)n2CC1` the figure was 54.1%. With `CN1CCN(C2CCN(C(C(N)=O)c3ccccc3)CC2)C1=O` (stereo not drawn), the INHIBITION was 20.9%. With `Cc1cnn(CC2CN(c3ncnc4ccccc34)CCO2)c1` (stereo not drawn) the figure was 64.4%; with `COc1ccc(-n2cccn2)cc1S(=O)(=O)N1C[C@H](C2CC2)[C@@H](N)C1`, 12.8%; with `CN(Cc1ccncc1)CC1CCCN(CCc2ccc(Cl)cc2)C1` (stereo not drawn), 65.9%. The figure for `CCC(C(=O)N(C)Cc1cc(-c2ccccc2)n[nH]1)n1cccn1` (stereo not drawn) is 5.11%; for `CCCS(=O)(=O)N1CCc2nc(N3CCOCC3)nc(N(C)C)c2C1` it is 43.8%.
